Screens from PubChem.
An excerpt weighted towards active compounds, which were near 1.8% of everything screened.
GSTO1 inh: GSTO1 inhibition, counter-screen for RBBP9 inhibitors; P78417; recombinant GSTO1, activity-based probe fluorescence polarization; inhibition, % at 5.96 µM; 1.1% of 300,000 active; AID 1974;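 active = inhibition above the campaign mean inhibition plus 3 SD, cut at about 35% in these data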
Target sequence (P78417 whole entry, looked up): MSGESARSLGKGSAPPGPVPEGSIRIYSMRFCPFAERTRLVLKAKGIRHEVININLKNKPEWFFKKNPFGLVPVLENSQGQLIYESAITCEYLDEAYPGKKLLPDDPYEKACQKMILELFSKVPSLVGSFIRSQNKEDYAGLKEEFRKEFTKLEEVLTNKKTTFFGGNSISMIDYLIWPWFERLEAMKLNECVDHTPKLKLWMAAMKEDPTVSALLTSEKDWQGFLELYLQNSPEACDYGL
PME-1 primary: blocks human protein phosphatase methylesterase 1; Q9Y570; AID 2130; recombinant PME-1, FP-Rh probe fluorescence polarization; inhibition, % at 5.9 µM; 0.53% of 320,000 active;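 active = inhibition above the campaign mean of all compounds plus 3 SD, cut at about 26% in these data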;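 note: competitive labeling of PME-1 active site by serine hydrolase directed probe; inhibitors block probe labeling so polarization falls and inhibition rises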
PAD4 FP inh: blocks human protein arginine deiminase 4. inhibition, % at 6.36 µM. Q9UM07. 0.41% of 330,000 active. AID 485272. recombinant PAD4, RCA probe fluorescence polarization;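 active = percent inhibition above a cutoff equal to the mean of all tested compounds plus 3 SD, cut at about 15% in these data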
Fam108B inh: blocks mouse Fam108B hydrolase in RBBP9 counter-screen | 0.33% of 300,000 active | recombinant Fam108B, FP-Rh probe fluorescence polarization | inhibition, % at 9.51 µM;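 active = inhibition above the screen mean inhibition plus 3 SD, computed separately per campaign, cut at about 18% in these data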;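 note: inhibitors lower polarization as less probe binds the enzyme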
LYPLA1 counter: blocks human lysophospholipase 1, a PME1 counter-screen; recombinant LYPLA1, FP-Rh probe fluorescence polarization; inhibition, % at 5.9 µM; 0.16% of 320,000 active; AID 2174;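 active = inhibition above the mean of all tested compounds plus 3 SD, set per campaign, cut at about 14% in these data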;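 note: inhibitors block serine hydrolase probe labeling of LYPLA1 so polarization falls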
Target sequence (O75608 whole entry, looked up): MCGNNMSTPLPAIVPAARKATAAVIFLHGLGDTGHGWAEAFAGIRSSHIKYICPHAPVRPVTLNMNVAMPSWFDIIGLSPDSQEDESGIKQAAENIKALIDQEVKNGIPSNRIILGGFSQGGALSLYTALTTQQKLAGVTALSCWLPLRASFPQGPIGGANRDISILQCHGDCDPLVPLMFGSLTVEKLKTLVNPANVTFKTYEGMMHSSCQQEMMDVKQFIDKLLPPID
LYPLA2 counter: blocks human lysophospholipase 2, a PME1 counter-screen. O95372. recombinant LYPLA2, FP-Rh probe fluorescence polarization. inhibition, % at 5.9 µM. 0.38% of 320,000 active;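 active = inhibition above the screen-wide mean plus 3 SD, limit set per campaign, cut at about 26% in these data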
Fam108b confirm: Fam108b (mouse) hydrolase inhibition, confirmation assay; shares compounds with Fam108B inh; recombinant Fam108b, FP-Rh probe fluorescence polarization; inhibition, % at 9.51 µM; AID 1978; 44% of 930 active;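 active = inhibition above a limit from the primary screen, the mean over all compounds plus 3 SD, cut at about 19% in these data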;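 note: inhibitors free the probe so polarization falls as inhibition rises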
Fam108b ABPP HTS: inhibits mouse Fam108b in gel-based ABPP; AID 588649; inhibition, % at 20 µM; recombinant Fam108b, fluorophosphonate probe; 44% of 260 active; shares compounds with Fam108B inh; in the data active = inhibition above about 40%
A number is an active result; . = inactive; / = not tested or not shown.

SMILES	GSTO1 inh	PME-1 primary	PAD4 FP inh	Fam108B inh	LYPLA1 counter	LYPLA2 counter	Fam108b confirm	others
Cc1nc(NC(=O)c2cccc(Cl)c2)sc1C(=O)N1CCCCC1	.	.	.	.	.	.	/
Nc1c(N)c2ccccc2oc1=O	.	.	.	.	.	.	/
c1ccc(-c2noc(C3CCC3)n2)nc1	.	.	.	.	.	.	/
COc1ccc(C)cc1-n1nnnc1SCc1cc(=O)n2cc(C)ccc2n1	.	.	.	.	.	.	/
O=C(COC(=O)CN1C(=O)c2ccccc2C1=O)NC1CCCC1	.	.	.	.	.	.	/
O=C(CN1C(=O)NC2(CCCCC2)C1=O)Nc1ccccc1N1CCCCC1	/	.	.	/	.	.	/
Cc1ccnc(NS(=O)(=O)c2ccc(NS(=O)(=O)c3ccc(Br)cc3)cc2)n1	.	.	.	.	.	.	/
CN1CC(=O)N2Cc3[nH]c4ccccc4c3C[C@H]2C1=O	.	.	.	.	.	.	/
COc1ccc(OC)c(-c2csc(NC(=O)CSc3ccc(Br)cc3)n2)c1	.	.	.	.	.	.	/
CCN1C(=O)[C@H]2[C@H]3CN=C(SCC(=O)c4ccccc4)N3[C@@](CC)(C(=O)OC)[C@H]2C1=O	/	/	.	/	/	/	/
CNC(=S)Nc1ccc(C(N)=O)cc1	.	.	.	.	.	.	/
O=C(CCCN1C(=O)/C(=C\c2ccco2)SC1=S)Nc1ccc(O)cc1C(=O)O	.	.	.	20	.	.	.
O=C(N/N=C/c1ccc(O)cc1)c1cccc(N/N=C/c2ccc(O)cc2)c1	.	30.8	.	55.6	.	.	47.6
O=[N+]([O-])c1ccc(S(=O)(=O)c2cccc(C(F)(F)F)c2)nc1	.	.	.	.	.	.	/
c1cc2c3c(cccc3c1)NC1(CCC3(CC1)Nc1cccc4cccc(c14)N3)N2	.	47.3	.	36.2	.	.	.
O=C(/C=C/c1cccc2ccccc12)N1CCOCC1	.	.	.	.	.	.	/
COc1cc(OC)c(NC(=O)C2CCCO2)cc1Cl (stereo unspecified)	.	.	.	18	.	.	.
Cc1nc(S/C(=C/c2ccc(-c3ccc(C(=O)O)cc3)o2)C(=O)O)n[nH]1	.	.	.	.	.	.	/
COc1ccc(/C=N\NC(=O)c2cc(O)c(O)c(O)c2)cc1COc1ccc(C(=O)OCC(C)C)cc1	.	42	.	28	.	.	31
O=C1c2ccccc2C(=O)c2c([N+](=O)[O-])ccc(O)c21	.	29	.	31	.	.	36	Fam108b ABPP HTS=.
COc1cccc(NS(=O)(=O)c2ccc3c(c2)C2C=CCC2C(c2ccc(C(=O)O)cc2)N3)c1 (stereo unspecified)	.	.	.	43	.	.	.
COc1ccc(CCNC(=O)C2CC(O)CN2S(=O)(=O)c2ccc(Cl)cc2)cc1OC (stereo unspecified)	/	/	.	/	/	/	/
COc1ccc(CN2C(=O)c3c(c(C)n(C)c3C)C2C(=O)NC2CCC(C)CC2)cc1 (stereo unspecified)	.	.	.	23.9	.	.	.
Cc1ccc(C(=O)NCCC(=O)NCc2cc(=O)n(C)c(=O)n2C)cc1	.	.	.	.	.	.	/
O=C(Nc1nc(-c2ccccc2)cs1)c1ccccc1NS(=O)(=O)c1ccc(F)cc1	.	.	.	24	.	.	.
CCCCOc1[nH]c2nc(-c3ccco3)n(Cc3ccco3)c(=N)c2c1C#N	.	.	.	20	.	.	.
Cc1nn(-c2ccc(Br)cc2)c(=O)c2ccccc12	.	93	.	88	.	.	.
Cc1cc(O)cc(C)c1Cl	.	.	.	.	.	.	/
O=[N+]([O-])c1ccc(NN=Cc2c[nH]c3ccccc23)c(S(=O)(=O)Nc2ccc(Cl)cc2)c1	/	/	/	/	/	/	/	Fam108b ABPP HTS=90
